Measurements as given in PubChem BioAssay (EPA / NIEHS).
“And” between values parts separate entries of the source, which are not always exact repeats. Equal entries are not always repeated. Inconclusive results are not listed. Where a structure was tested more than once in an assay, its records may differ in their call. The source made the active and inactive calls. How the source made its calls, unless noted: active means hit-call score of the fitted dose curve at least 0.9, where 1 is the maximum; inconclusive means response in the unintended direction; inactive means score below 0.9.

How the values were obtained:
TIMP1, TIMP1 (gene 7076) = test: LTEA_HepaRG_TIMP1: Life Technologies and Expression Analysis (LTEA) Assay for TIMP1 using HepaRG (AID 2283534; active means hit-call score of the fitted dose curve at least 0.9, where 1 is the maximum; inactive means score below 0.9); settings: mRNA level, 48 h; actives raise or lower the signal
In short: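 TIMP1 induction or repression in HepaRG cells after 48 h chemical exposure (eight concentrations, highest 100 uM), assessed by normalized qRT-PCR with bidirectional fitting to DMSO controls.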

[1] = read-out: Tumor necrosis factor receptor 1 (TNFRSF1A), TNFRSF1A (gene 7132); test: LTEA_HepaRG_TNFRSF1A: Life Technologies and Expression Analysis (LTEA) Assay for Tumor necrosis factor receptor 1 (TNFRSF1A) using HepaRG (AID 2283535; active means hit-call score of the fitted dose curve at least 0.9, where 1 is the maximum; inactive means score below 0.9); settings: mRNA level, 48 h; actives raise or lower the signal
In short: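 Assay uses 48 h chemical treatment of differentiated HepaRG monolayers, tested in duplicate at eight concentrations from 100 uM downward in 0.5% DMSO. mRNA is normalized to ACTB, GAPDH and POLR2A, with induction or suppression fitted relative to vehicle.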

[2] = read-out: Thyroid Hormone Responsive (THRSP), THRSP (gene 7069); test: LTEA_HepaRG_THRSP: Life Technologies and Expression Analysis (LTEA) Assay for Thyroid Hormone Responsive (THRSP) using HepaRG (AID 2283536; active means hit-call score of the fitted dose curve at least 0.9, where 1 is the maximum; inactive means score below 0.9); settings: mRNA level, 48 h; actives raise or lower the signal
In short: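 qRT-PCR read-out (Fluidigm TaqMan), housekeeping-normalized (ACTB/GAPDH/POLR2A). HepaRG, 48 h chemical exposure, 8-pt half-log series from 100 uM in 0.5% DMSO, duplicates. Bidirectional curve fit vs 0.5% DMSO baseline.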

[3] = read-out: Cellular tumor antigen p53 (Homo sapiens) (UniProt P04637); test: LTEA_HepaRG_TP53: Life Technologies and Expression Analysis (LTEA) Assay for Tumor Protein P53 (TP53) using HepaRG (AID 2283537; active means hit-call score of the fitted dose curve at least 0.9, where 1 is the maximum; inactive means score below 0.9); settings: mRNA level, 48 h; actives raise or lower the signal
In short: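 TP53 transcript measured by qRT-PCR, normalized to three housekeeping genes, after 48 h treatment of human HepaRG cultures with chemicals from 100 uM downward in half-log steps (0.5% DMSO vehicle, serum-free induction medium). Up- or down-regulation fitted against DMSO.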

[4] = read-out: UDP glucuronosyltransferase (UGT1A1), UGT1A1 (gene 54658); test: LTEA_HepaRG_UGT1A1: Life Technologies and Expression Analysis (LTEA) Assay for UDP glucuronosyltransferase (UGT1A1) using HepaRG (AID 2283538; active means hit-call score of the fitted dose curve at least 0.9, where 1 is the maximum; inactive means score below 0.9); settings: mRNA level, 48 h; actives raise or lower the signal
In short: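 mRNA induction or loss of UGT1A1, by TaqMan qRT-PCR, in duplicate HepaRG wells after 48 h exposure to half-log dilutions topping at 100 uM; DMSO (0.5%) served as baseline.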

[5] = read-out: UDP glucuronosyltransferase (UGT1A6), UGT1A6 (gene 54578); test: LTEA_HepaRG_UGT1A6: Life Technologies and Expression Analysis (LTEA) Assay for UDP glucuronosyltransferase (UGT1A6) using HepaRG (AID 2283539; active means hit-call score of the fitted dose curve at least 0.9, where 1 is the maximum; inactive means score below 0.9); settings: mRNA level, 48 h; actives raise or lower the signal
In short: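 Measures mRNA change in HepaRG hepatic cells exposed 48 h to chemicals (eight-point, maximum 100 uM, 0.5% DMSO vehicle) in serum-free induction medium. Expression normalized to endogenous controls; DMSO served as negative control and baseline.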

[6] = read-out: X-box binding protein 1 (XBP1), XBP1 (gene 7494); test: LTEA_HepaRG_XBP1: Life Technologies and Expression Analysis (LTEA) Assay for X-box binding protein 1 (XBP1) using HepaRG (AID 2283540; active means hit-call score of the fitted dose curve at least 0.9, where 1 is the maximum; inactive means score below 0.9); settings: mRNA level, 48 h; actives raise or lower the signal
In short: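 Eight concentrations (half-log, highest 100 uM, 0.5% DMSO) tested in duplicate on HepaRG cells over 48 h in serum-free induction medium; qRT-PCR of XBP1 normalised to ACTB, GAPDH, POLR2A.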

[7] = LTEA_HepaRG_LDH_cytotoxicity: Cytotoxicity Assessment in the Life Technologies and Expression Analysis (LTEA) Assay (AID 2283563)
In short: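 Spent-medium LDH after 48 h chemical exposure of HepaRG cells in serum-free induction medium; eight concentrations, half-log dilutions from 100 uM, duplicate wells, fitted upward relative to 0.5% DMSO.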

[8] = TOX21_p53_BLA_p2_viability: Viability Assessment in the Tox21 HCT-116 p53 Agonism Beta-lactamase Assay, Phase 2 (AID 2283591);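 further: compound exposure lasted 16 h at 37 °C; actives lower the ATP signal meaning cytotoxicity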
In short: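 HCT116 p53-bla cells, 4000/well, dosed after 5 h plating (217-fold dilution of DMSO stocks) and incubated 16 h at 37C. Viability taken as cellular ATP by CellTiter-Glo luminescence after 30 min RT; signal loss marks cytotoxicity.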

[9] = TOX21_p53_BLA_p3_viability: Viability Assessment in the Tox21 HCT-116 p53 Agonism Beta-lactamase Assay, Phase 3 (AID 2283593);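 further: cells exposed to compound for 16 h before reading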
In short: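 HCT116 cells, 4000/well, dosed 5 h after plating by pin transfer (217-fold dilution from DMSO stock) and incubated 16 h at 37C, 5% CO2. Viability read as ATP luminescence with CellTiter-Glo after 30 min at room temperature.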

[10] = molecular target: Cellular tumor antigen p53 (Homo sapiens) (UniProt P04637); test: TOX21_p53_BLA_p3_ratio: Tox21 HCT-116 p53 Agonism Beta-lactamase Assay, Ratio, Phase 3 (AID 2283596)
Cellular tumor antigen p53 (Homo sapiens), sequence (P04637 whole entry, looked up): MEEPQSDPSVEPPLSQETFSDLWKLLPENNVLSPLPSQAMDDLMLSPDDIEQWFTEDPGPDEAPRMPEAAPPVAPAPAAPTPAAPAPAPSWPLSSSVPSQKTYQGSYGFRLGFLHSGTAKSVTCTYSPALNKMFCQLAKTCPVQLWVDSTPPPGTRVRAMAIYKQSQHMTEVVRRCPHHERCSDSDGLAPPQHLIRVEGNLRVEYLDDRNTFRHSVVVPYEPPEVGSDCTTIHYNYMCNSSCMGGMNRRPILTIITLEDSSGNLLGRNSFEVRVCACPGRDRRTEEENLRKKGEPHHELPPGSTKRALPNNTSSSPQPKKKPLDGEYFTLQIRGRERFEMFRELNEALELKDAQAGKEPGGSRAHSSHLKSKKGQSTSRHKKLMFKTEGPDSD
In short: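 Cells were seeded at 4000/well, rested 5 h at 37C, then dosed with DMSO compound solutions (217-fold dilution) for 16 h. CCF4-AM substrate was loaded for 2 h at room temperature, and the 460/530 nm emission ratio was fitted for gain of signal versus DMSO.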

[11] = molecular target: Cellular tumor antigen p53 (Homo sapiens) (UniProt P04637); test: TOX21_p53_BLA_p4_ratio: Tox21 HCT-116 p53 Agonism Beta-lactamase Assay, Ratio, Phase 4 (AID 2283601)
In short: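 HCT-116 p53 beta-lactamase reporter cells (4000/well) preincubated 5 h, then compound (217-fold dilution of DMSO stock) for 16 h at 37C. CCF4-AM substrate added 2 h at room temperature; 460/530 nm emission ratio fitted upward versus DMSO.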

[12] = Tanguay_ZF_120hpf_MORT_legacy: (Legacy) Oregon State University Tanguay Lab 120 Hour Post-fertilization zebrafish Assay for Mortality (AID 2283633);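 on AC50: fitted as increase in binary mortality versus DMSO negative control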
In short: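 Single dechorionated Tropical 5D embryos were held with test chemical (0.64% DMSO final) from 6 to 120 hpf at 28C under foil. Deaths at 24 or 120 hpf were recorded as binary calls, analysed for increase over DMSO controls.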

[13] = Tanguay_ZF_120hpf_YSE_legacy: (Legacy) Oregon State University Tanguay Lab 120 Hour Post-fertilization zebrafish Assay for Yolk Sac Edema (AID 2283634)
In short: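 Single dechorionated embryos were held in sealed plates at 28C with test chemical (0.64% DMSO final) from 6 hpf until 120 hpf. Edema of the yolk sac was then recorded as a binary endpoint; non-mortality endpoints were skipped for dead embryos.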

[14] = Tanguay_ZF_120hpf_AXIS_legacy: (Legacy) Oregon State University Tanguay Lab 120 Hour Post-fertilization zebrafish Assay for Body Axis Malformation (AID 2283635);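 on AC50: potency for an increased fraction of larvae scored with body axis malformation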
In short: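 Each dechorionated embryo was exposed alone from 6 hpf, with DMSO at 0.64% (vol/vol) and trimethyltin chloride 5 uM as positive control. Axis malformation was recorded at 120 hpf unless the embryo had died.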

[15] = Tanguay_ZF_120hpf_EYE_legacy: (Legacy) Oregon State University Tanguay Lab 120 Hour Post-fertilization zebrafish Assay for Eye Malformation (AID 2283636);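 further: binary presence or absence of eye malformation scored by brightfield in 120 hpf larvae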
In short: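 5D wild-type embryos, pronase-dechorionated at 4 hpf; static exposure 6–120 hpf, 28C, dark; DMSO 0.64% final; 5uM trimethyltin chloride positive control. Binary eye-defect scoring at 120 hpf; dead embryos not scored.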

[16] = Tanguay_ZF_120hpf_SNOU_legacy: (Legacy) Oregon State University Tanguay Lab 120 Hour Post-fertilization zebrafish Assay for Snout Malformation (AID 2283637)
In short: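 Binary brightfield scoring of snout malformation at 120 hpf. Dechorionated 5D wild-type embryos, one per well, static exposure from 6 hpf at 28C, sealed and dark; final DMSO 0.64% (vol/vol), DMSO as baseline; 5uM trimethyltin chloride positive control.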

[17] = TOX21_p53_BLA_p4_viability: Viability Assessment in the Tox21 HCT-116 p53 Agonism Beta-lactamase Assay, Phase 4 (AID 2283597);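 further: hits lower the luminescence signal meaning cytotoxicity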
In short: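 In this multiplexed secondary endpoint, HCT116 cells (4000 per well, compound at 5 h, 16 h treatment) received CellTiter-Glo after the beta-lactamase read. Luminescence after 30 min RT reflects ATP, and falling signal marks cytotoxicity.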

[18] = molecular target: Cellular tumor antigen p53 (Homo sapiens) (UniProt P04637); test: TOX21_p53_BLA_p5_ratio: Tox21 HCT-116 p53 Agonism Beta-lactamase Assay, Ratio, Phase 5 (AID 2283599)
In short: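 HCT-116 p53-bla cells (4000/well) plated 5 h, dosed with compound (217-fold DMSO dilution) for 16 h at 37 C; CCF4-AM substrate 2 h at room temperature. Activity is the 460/530 nm emission ratio (405 nm excitation), fitted in gain-of-signal direction versus DMSO.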

Measured: AC50

CCCCOC(=O)[C@@H](C)Oc1ccc(Oc2ccc(C(F)(F)F)cn2)cc1
inactive: TIMP1, TIMP1 (gene 7076) | [1] | [2] | [3] | [4] | [5] | [6] | [7] | [8] | [9] | [10] | [11] | [12] | [13] | [14] | [15] | [16]

CC(C)CCCCCCc1ccc(O)cc1
inactive: TIMP1, TIMP1 (gene 7076) | [1] | [3] | [4] | [5] | [6] | [7] | [8] | [9] | [10] | [17] | [18] | [11] | [12] | [14] | [15] | [16]
active: [9] 66.6 µM and 71.5 µM | [10] 71.2 µM | [17] 25.6 µM and 34.7 µM | [18] 39.9 µM | [11] 46.2 µM and 41.7 µM

CCN(Cc1c(F)cccc1Cl)c1c([N+](=O)[O-])cc(C(F)(F)F)cc1[N+](=O)[O-]
active: [2] 22.8 µM | [3] 30.3 µM | [4] 7.12 µM | [17] 26.3 µM
inactive: TIMP1, TIMP1 (gene 7076) | [1] | [5] | [6] | [7] | [8] | [9] | [10] | [18] | [11] | [12] | [14] | [15] | [16]

C#CCOC(=O)[C@@H](C)Oc1ccc(Oc2ncc(Cl)cc2F)cc1
inactive: TIMP1, TIMP1 (gene 7076) | [1] | [3] | [5] | [6] | [7] | [8] | [9] | [10] | [17] | [18] | [11] | [12] | [13] | [14] | [15] | [16]
active: [4] 20.2 µM

CC(C)(c1ccc(O)cc1)c1ccc(O)cc1
active: [17] 85.1 µM | [11] 75.9 µM | [12] 16.4 µM | [14] 36.5 µM and 64.9 µM and 25.3 µM | [15] 40 µM and 40.1 µM | [16] 46.9 µM and 47.9 µM and 37.4 µM
inactive: TIMP1, TIMP1 (gene 7076) | [1] | [3] | [4] | [5] | [6] | [7] | [8] | [9] | [10] | [17] | [18] | [11] | [12] | [15]
